Drawing on paper doi:10.1101/2024.03.05.583629, this text covers binding signal for 21 sequences.

The target in one test is pT7_6His-AlfaTag-HOXD13 (human, UniProt P35453 263-343). As to the kind of experiment: PADIT-seq. The settings on record: dsDNA, one strand shown.
The next test addresses pT7_6His-AlfaTag-ZIF268 (human, UniProt P18146 335-423). As to the kind of experiment: PADIT-seq. Conditions: dsDNA, one strand shown.

pT7_6His-AlfaTag-HOXD13, sequence (P35453 263-343): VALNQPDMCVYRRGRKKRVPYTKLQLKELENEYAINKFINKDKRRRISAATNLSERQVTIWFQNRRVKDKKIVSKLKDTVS

As to “CTCGAGGATATCAAGATCTGGCCTCGGCGCTTGGGCGGGAACCTCTAGCTAGCCGACTCACTATAGGGATAATCGCCCTGAGCAAAGACC”, the binding signal is -0.995 ± 0.12 log2FC with pT7_6His-AlfaTag-HOXD13 and 0.158 ± 0.0966 log2FC with pT7_6His-AlfaTag-ZIF268.

“CTCGAGGATATCAAGATCTGGCCTCGGCCTTTTAGGAGGAACCTCTAGCTAGCCGACTCACTATAGGGATAATCGCCCTGAGCAAAGACC”: the binding signal in the test with pT7_6His-AlfaTag-HOXD13 turned out to be 1.3 ± 0.0799 log2FC; in the test with pT7_6His-AlfaTag-ZIF268 it was 0.0187 ± 0.0815 log2FC.

For the sequence “CTCGAGGATATCAAGATCTGGCCTCGGCGCGTGGAGTGGAACCTCTAGCTAGCCGACTCACTATAGGGATAATCGCCCTGAGCAAAGACC”, the binding signal is -0.822 ± 0.144 log2FC in the test with pT7_6His-AlfaTag-HOXD13 and 0.252 ± 0.117 log2FC in the test with pT7_6His-AlfaTag-ZIF268.

As for “CTCGAGGATATCAAGATCTGGCCTCGGCATTTTAAGAGGAACCTCTAGCTAGCCGACTCACTATAGGGATAATCGCCCTGAGCAAAGACC”, the binding signal with pT7_6His-AlfaTag-HOXD13 amounted to 2.98 ± 0.0964 log2FC; in the test with pT7_6His-AlfaTag-ZIF268, 0.0486 ± 0.104 log2FC.

In the case of “CTCGAGGATATCAAGATCTGGCCTCGGCATATTAAAAGGAACCTCTAGCTAGCCGACTCACTATAGGGATAATCGCCCTGAGCAAAGACC”, the values for the binding signal with pT7_6His-AlfaTag-HOXD13 and with pT7_6His-AlfaTag-ZIF268 were 2.69 ± 0.07 log2FC and 0.0247 ± 0.0768 log2FC, respectively.

For the sequence “CTCGAGGATATCAAGATCTGGCCTCGGCGTTTTACGGGGAACCTCTAGCTAGCCGACTCACTATAGGGATAATCGCCCTGAGCAAAGACC”, the binding signal in the test with pT7_6His-AlfaTag-HOXD13 amounted to 3.16 ± 0.0771 log2FC; in the test with pT7_6His-AlfaTag-ZIF268, 0.0617 ± 0.0868 log2FC.

In the case of “CTCGAGGATATCAAGATCTGGCCTCGGCGCGTGGTAAGGAACCTCTAGCTAGCCGACTCACTATAGGGATAATCGCCCTGAGCAAAGACC”, the binding signal is -0.999 ± 0.124 log2FC with pT7_6His-AlfaTag-HOXD13 and 0.49 ± 0.0946 log2FC with pT7_6His-AlfaTag-ZIF268.

In the case of “CTCGAGGATATCAAGATCTGGCCTCGGCGCGAAGGCGGGAACCTCTAGCTAGCCGACTCACTATAGGGATAATCGCCCTGAGCAAAGACC”, the binding signal is -1.08 ± 0.132 log2FC with pT7_6His-AlfaTag-HOXD13 and 0.278 ± 0.0993 log2FC with pT7_6His-AlfaTag-ZIF268.

Take “CTCGAGGATATCAAGATCTGGCCTCGGCCTATGGGCGGGAACCTCTAGCTAGCCGACTCACTATAGGGATAATCGCCCTGAGCAAAGACC”: the binding signal is -0.949 ± 0.119 log2FC with pT7_6His-AlfaTag-HOXD13 and 0.0355 ± 0.0969 log2FC with pT7_6His-AlfaTag-ZIF268.

On to “CTCGAGGATATCAAGATCTGGCCTCGGCACAGTAAAAGGAACCTCTAGCTAGCCGACTCACTATAGGGATAATCGCCCTGAGCAAAGACC”, for which the values for the binding signal with pT7_6His-AlfaTag-HOXD13 and in the test with pT7_6His-AlfaTag-ZIF268 were 1.94 ± 0.076 log2FC and 0.04 ± 0.0816 log2FC, respectively.

Take “CTCGAGGATATCAAGATCTGGCCTCGGCGCGTGGGTCGGAACCTCTAGCTAGCCGACTCACTATAGGGATAATCGCCCTGAGCAAAGACC”: the results for the binding signal with pT7_6His-AlfaTag-HOXD13 and in the test with pT7_6His-AlfaTag-ZIF268 were -0.691 ± 0.125 log2FC and 1.38 ± 0.0983 log2FC, respectively.

Consider “CTCGAGGATATCAAGATCTGGCCTCGGCTTGTGGGCGGGAACCTCTAGCTAGCCGACTCACTATAGGGATAATCGCCCTGAGCAAAGACC”, for which the binding signal was -0.943 ± 0.108 log2FC in the test with pT7_6His-AlfaTag-HOXD13 and 2.19 ± 0.0788 log2FC with pT7_6His-AlfaTag-ZIF268.

Turning to “CTCGAGGATATCAAGATCTGGCCTCGGCCGATGGGCGGGAACCTCTAGCTAGCCGACTCACTATAGGGATAATCGCCCTGAGCAAAGACC”, the binding signal with pT7_6His-AlfaTag-HOXD13 was -1.02 ± 0.115 log2FC; with pT7_6His-AlfaTag-ZIF268, 0.00701 ± 0.0902 log2FC.

Turning to “CTCGAGGATATCAAGATCTGGCCTCGGCTAGCTAAAAGGAACCTCTAGCTAGCCGACTCACTATAGGGATAATCGCCCTGAGCAAAGACC”, the binding signal was -0.637 ± 0.145 log2FC in the test with pT7_6His-AlfaTag-HOXD13 and 0.0229 ± 0.123 log2FC with pT7_6His-AlfaTag-ZIF268.

On to “CTCGAGGATATCAAGATCTGGCCTCGGCAGAATAAAAGGAACCTCTAGCTAGCCGACTCACTATAGGGATAATCGCCCTGAGCAAAGACC”, for which the figures for the binding signal with pT7_6His-AlfaTag-HOXD13 and in the test with pT7_6His-AlfaTag-ZIF268 were 0.976 ± 0.0851 log2FC and 0.0567 ± 0.0846 log2FC, respectively.

Regarding “CTCGAGGATATCAAGATCTGGCCTCGGCCGTTGGGCGGGAACCTCTAGCTAGCCGACTCACTATAGGGATAATCGCCCTGAGCAAAGACC”, the binding signal was -0.921 ± 0.107 log2FC with pT7_6His-AlfaTag-HOXD13 and 0.0419 ± 0.0862 log2FC with pT7_6His-AlfaTag-ZIF268.

As to “CTCGAGGATATCAAGATCTGGCCTCGGCATTTTACTCGGAACCTCTAGCTAGCCGACTCACTATAGGGATAATCGCCCTGAGCAAAGACC”, the binding signal in the test with pT7_6His-AlfaTag-HOXD13 amounted to 0.755 ± 0.0905 log2FC; with pT7_6His-AlfaTag-ZIF268, 0.0783 ± 0.0882 log2FC.

With “CTCGAGGATATCAAGATCTGGCCTCGGCCAAGTAAAAGGAACCTCTAGCTAGCCGACTCACTATAGGGATAATCGCCCTGAGCAAAGACC”, the figures for the binding signal with pT7_6His-AlfaTag-HOXD13 and in the test with pT7_6His-AlfaTag-ZIF268 were 0.682 ± 0.11 log2FC and 0.0157 ± 0.107 log2FC, respectively.

Regarding “CTCGAGGATATCAAGATCTGGCCTCGGCCTTTTAGAGGGAACCTCTAGCTAGCCGACTCACTATAGGGATAATCGCCCTGAGCAAAGACC”, the binding signal with pT7_6His-AlfaTag-HOXD13 came to 1.1 ± 0.092 log2FC; with pT7_6His-AlfaTag-ZIF268 it was 0.0179 ± 0.0928 log2FC.

For the sequence “CTCGAGGATATCAAGATCTGGCCTCGGCGCGTTGGCGGGAACCTCTAGCTAGCCGACTCACTATAGGGATAATCGCCCTGAGCAAAGACC”, the values for the binding signal in the test with pT7_6His-AlfaTag-HOXD13 and with pT7_6His-AlfaTag-ZIF268 were -1.07 ± 0.16 log2FC and 1.75 ± 0.117 log2FC, respectively.

In the case of “CTCGAGGATATCAAGATCTGGCCTCGGCGCCCCACGCGGAACCTCTAGCTAGCCGACTCACTATAGGGATAATCGCCCTGAGCAAAGACC”, the binding signal with pT7_6His-AlfaTag-HOXD13 is -0.996 ± 0.127 log2FC; with pT7_6His-AlfaTag-ZIF268, 0.0171 ± 0.103 log2FC.
